# Screening data (PubChem)
# IDE exosite FP: exo-site inhibitors of human IDE, primary screen, biochemical, fluorescence anisotropy, probe displacement. z-score at 20 µM. purified IDE, FL-6b probe fluorescence polarization; stronger effect = lower value. Insulin-degrading enzyme (Homo sapiens), P14735. AID 1259349, 2017. actives 6.3% (n = 17,000);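 active means z-score of -3 or lower, meaning strong loss of probe binding signal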;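 further: His-tagged human IDE residues 42-1019 made in E. coli with 30 nM FL-6b probe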
# Target sequence (P14735 42-1019 limits assumed): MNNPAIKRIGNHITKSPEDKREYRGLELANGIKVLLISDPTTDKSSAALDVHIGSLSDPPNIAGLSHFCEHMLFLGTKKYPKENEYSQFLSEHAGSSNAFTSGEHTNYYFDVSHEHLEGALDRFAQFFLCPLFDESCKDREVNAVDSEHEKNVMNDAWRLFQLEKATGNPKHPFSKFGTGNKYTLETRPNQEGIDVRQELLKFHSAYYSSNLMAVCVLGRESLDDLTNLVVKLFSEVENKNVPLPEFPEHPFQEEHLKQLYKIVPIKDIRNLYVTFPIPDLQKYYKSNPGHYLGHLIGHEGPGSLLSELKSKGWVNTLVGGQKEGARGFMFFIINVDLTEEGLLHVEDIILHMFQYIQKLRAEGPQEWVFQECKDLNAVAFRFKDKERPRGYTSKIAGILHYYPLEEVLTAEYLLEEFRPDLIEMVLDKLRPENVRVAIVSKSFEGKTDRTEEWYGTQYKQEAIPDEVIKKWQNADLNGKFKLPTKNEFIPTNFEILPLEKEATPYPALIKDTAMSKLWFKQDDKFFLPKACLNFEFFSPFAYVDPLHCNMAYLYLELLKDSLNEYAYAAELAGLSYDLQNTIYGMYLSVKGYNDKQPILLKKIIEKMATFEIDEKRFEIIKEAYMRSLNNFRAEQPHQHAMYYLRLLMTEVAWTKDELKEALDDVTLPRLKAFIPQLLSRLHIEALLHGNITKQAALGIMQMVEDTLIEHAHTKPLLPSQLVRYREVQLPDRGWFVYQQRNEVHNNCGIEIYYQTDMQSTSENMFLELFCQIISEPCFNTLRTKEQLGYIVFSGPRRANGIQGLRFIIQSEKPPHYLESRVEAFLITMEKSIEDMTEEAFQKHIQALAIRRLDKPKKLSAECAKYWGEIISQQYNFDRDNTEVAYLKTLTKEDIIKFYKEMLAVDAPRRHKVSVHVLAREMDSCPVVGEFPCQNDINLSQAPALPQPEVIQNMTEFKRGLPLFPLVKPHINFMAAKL
# * = called active by the depositor; ! = not active in a repeat. The full list was thinned out, with hits kept by preference.
SMILES,IDE exosite FP
N#C[C@H]1[C@H](c2ccc(C#CC3CC3)cc2)[C@H](CO)N1C(=O)Cc1ccccn1,3.08
COc1cccc(C#Cc2ccc([C@@H]3[C@@H](CO)N(C(=O)c4ccccn4)[C@H]3C#N)cc2)c1,-0.51
COc1cccc(-c2ccc([C@@H]3[C@H](C#N)N(C(=O)c4ccccn4)[C@H]3CO)cc2)c1,-0.559
C[C@@H]1CCCCO[C@@H](CN(C)C(=O)Nc2ccc(C(F)(F)F)cc2)[C@H](C)CN([C@H](C)CO)C(=O)c2cc(NS(=O)(=O)c3cn(C)cn3)ccc2O1,0.879
COCC(=O)N1CCCCN2[C@@H](CO)[C@H](c3ccc(-c4ccc(C)cc4)cc3)[C@@H]2C1,2.35
CC(=O)N1CC(=O)N2[C@H](CO)[C@H](c3ccc(-c4ccc(C#N)cc4)cc3)[C@@H]2C1,1.45
O=C(c1ccccn1)N1CC[C@@H]2[C@H]1c1cc(Br)ccc1N[C@@H]2CO,2.7
O=C(C1CCOCC1)N1CC(=O)N2[C@H](CO)[C@@H](c3ccc(C#CC4CC4)cc3)[C@H]2C1,3.1
CNC[C@H]1Oc2c(NS(=O)(=O)c3ccc(Cl)cc3)cccc2C(=O)N([C@H](C)CO)C[C@@H]1C,0.302
O=C(Cc1ccccc1)N1CC(=O)N2[C@H](CO)[C@H](c3ccc(C#CCc4ccccc4)cc3)[C@H]2C1,-4.34*
Cn1cnc(S(=O)(=O)N2C[C@@H](O)COC[C@@H]3O[C@H](CC(=O)NCc4cccc(F)c4)CC[C@H]32)c1,-0.419
CCCC#Cc1ccc([C@H]2[C@H](CO)N3CCCCN(Cc4cncnc4)C[C@@H]23)cc1,2.29
CS(=O)(=O)N1CCCCN2[C@@H](CO)[C@@H](c3ccc(C4=CCCC4)cc3)[C@@H]2C1,0.723
O=C(Nc1ccccc1F)N1CC(=O)N2[C@@H](CO)[C@@H](c3ccc(C#Cc4ccccc4)cc3)[C@@H]2C1,-5.84*
O=C(Cc1ccncc1)N1CC(=O)N2[C@@H](CO)[C@H](c3ccc(C4=CCCC4)cc3)[C@@H]2C1,3.04
O=C(C[C@@H]1CC[C@@H]2[C@H](COC[C@H](O)CN2CCc2ccccc2)O1)NCCCN1CCOCC1,0.543
CCC(=O)N1CCCCN2[C@@H](CO)[C@@H](c3ccc(C#Cc4ccccc4F)cc3)[C@@H]2C1,-8.15*
O=C(Nc1ccccc1F)N1CCCCN2[C@H](CO)[C@@H](c3ccc(-c4cccnc4)cc3)[C@@H]2C1,-1.46
CCc1cnc(N2[C@H](CO)[C@H](c3ccc(C#CCC4CCCC4)cc3)[C@@H]2C#N)s1,3.01
N#C[C@@H]1[C@@H](c2ccc(-c3ccccc3)cc2)[C@@H](CO)N1C(=O)Cc1ccncc1,-3.97*
N#C[C@@H]1[C@@H](c2ccc(-c3ccccc3F)cc2)[C@H](CO)N1C(=O)C1CCC1,2.1
C[C@@H]1CN([C@@H](C)CO)C(=O)CCCn2nncc2CO[C@H]1CN(C)C(=O)Nc1ccc2c(c1)OCCO2,-1.11
CO[C@@H]1CN(C)C(=O)c2cc(NC(=O)CN(C)C)ccc2OC[C@@H](C)N(Cc2ccccc2F)C[C@H]1C,1.43
O=C(c1ccccc1F)N1CC(=O)N2[C@H](C1)[C@@H](c1ccc(-c3cccnc3)cc1)[C@@H]2CO,-3.11*
N#C[C@@H]1[C@H](c2ccc(C3=CCCCC3)cc2)[C@H](CO)N1C(=O)NC1CCCC1,2.04
SMILES,IDE exosite FP
O=C(Cc1ccccn1)N1CC2(C1)[C@H](c1ccccc1)[C@@H](CO)N2C(=O)c1ccncc1,-3.71*
CS(=O)(=O)N1[C@H](C#N)[C@H](c2ccc(-c3ccccc3F)cc2)[C@H]1CO,-1.7
O=C(Nc1ccccc1)N1CC(=O)N2[C@H](C1)[C@@H](c1ccc(-c3ccc(F)cc3)cc1)[C@@H]2CO,-0.87
COc1cccc(C#Cc2ccc([C@H]3[C@@H](CO)N(C(=O)C4CC4)[C@H]3C#N)cc2)c1,1.04
Cn1cnc(S(=O)(=O)N2CCCCN3[C@H](CO)[C@H](c4ccc(C#CC5CCCC5)cc4)[C@H]3C2)c1,1.95
N#Cc1cccc(-c2ccc3c(c2)[C@@H]2[C@@H](CCN2C(=O)c2ccccc2F)[C@@H](CO)N3)c1,0.0402
O=C(Nc1ccccc1F)N1CCCCN2[C@@H](CO)[C@H](c3ccc(C#Cc4cccnc4)cc3)[C@@H]2C1,-4.65*
COc1ccc(C#Cc2ccc([C@@H]3[C@@H](CO)N4CCCCN(C(=O)Nc5ccc(F)cc5)C[C@@H]34)cc2)cc1,2.82
O=C(CN1CCOCC1)N1CCCCN2[C@H](CO)[C@H](c3ccc(Br)cc3)[C@@H]2C1,-0.214
CCCNC(=O)c1cc2c(c(-c3cccc(-c4ccc(F)cc4)c3)n1)[C@H](CCO)N([S@@](=O)C(C)(C)C)C2,1.47
Cn1cnc(S(=O)(=O)N2CCCCN3[C@H](CO)[C@H](c4ccc(-c5ccc(F)cc5)cc4)[C@H]3C2)c1,1
COc1cccc(-c2ccc([C@H]3[C@@H](CO)N(C(=O)Cc4ccncc4)[C@H]3C#N)cc2)c1,-4.79*
Cc1cccc(S(=O)(=O)N2CC[C@H]3[C@H](CO)Nc4ccc(-c5ccccc5F)cc4[C@H]32)c1,2.73
O=C(C1CCCCC1)N1CC(=O)N2[C@@H](CO)[C@H](c3ccc(Br)cc3)[C@@H]2C1,3.8
CCC(=O)N1CC(=O)N2[C@H](CO)[C@@H](c3ccc(C#Cc4cccnc4)cc3)[C@@H]2C1,-0.307
CC(C)CC#Cc1ccc([C@@H]2[C@H]3CN(S(=O)(=O)c4cccc(F)c4)CC(=O)N3[C@H]2CO)cc1,0.301
O=C(Cc1cccnc1)N1CC(=O)N2[C@H](CO)[C@@H](c3ccc(/C=C/c4ccccc4)cc3)[C@@H]2C1,-0.701
O=C(Cc1ccccn1)N1CC(=O)N2[C@H](CO)[C@H](c3ccc(C#CC4CC4)cc3)[C@@H]2C1,3.41
O=C(NCC[C@H]1CC[C@@H](NC(=O)c2ccncc2)[C@H](CO)O1)Nc1ccc(Cl)cc1,2.56
COc1ccccc1C#Cc1ccc([C@@H]2[C@@H](CO)N3CCCCN(S(C)(=O)=O)C[C@H]23)cc1,-5.62*
C[C@H]1CN([C@@H](C)CO)C(=O)c2cccc(NC(=O)c3nc4ccccc4s3)c2O[C@@H]1CN(C)C(=O)Nc1ccc2c(c1)OCO2,0.247
COc1cccc(CNC(=O)C[C@H]2CC[C@@H]3[C@@H](COc4ccc(NC(=O)c5cccs5)cc4C(=O)N3C)O2)c1,-0.147
O=C(c1cccnc1)N1CCCCN2[C@H](C1)[C@H](c1ccc(C#Cc3ccccn3)cc1)[C@@H]2CO,-5.46*
O=C(Nc1ccccc1F)N1CCCCN2[C@H](CO)[C@H](c3ccc(C#Cc4ccccc4)cc3)[C@H]2C1,-1.97
COc1ccccc1-c1ccc(C2[C@@H]3CN(Cc4nccs4)C[C@H]2N3)cc1 (some centres not stated),-0.0593
SMILES,IDE exosite FP
N#C[C@@H]1[C@@H](c2ccc(/C=C/c3ccccc3)cc2)[C@@H](CO)N1C(=O)C1CCCCC1,-1.28
C[C@@H](NC(=O)C[C@@H]1CC[C@H]2[C@@H](COC[C@H](O)CN2Cc2ccc(C(F)(F)F)cc2)O1)c1ccccc1,-0.24
COc1ccc(C#Cc2ccc([C@H]3[C@H]4CN(Cc5ccncc5)CCCCN4[C@H]3CO)cc2)cc1,0.625
C/C=C/c1ccc([C@@H]2[C@H](C#N)N(C(=O)Cc3ccccn3)[C@H]2CO)cc1,-0.421
CCC(=O)NC[C@@H]1[C@H](c2ccc(C3=CCCC3)cc2)[C@@H](CO)N1C(=O)C1CC1,3
O=C1CN(Cc2ccc(F)cc2)C[C@@H]2[C@@H](c3ccc(-c4cccnc4)cc3)[C@@H](CO)N12,-0.307
